Results taken from PubChem BioAssay AID1117283 (Broad Institute, 2014).
Entries with a potency or affinity are not part of this list. Activity calls are given as the source filed them.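 Rule for the calls: active = fluorescent signal decreased by at least 40%; inconclusive = no clear call, values can overlap the other calls; inactive = the rest, including activity opposite to the expected direction.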

Experiment: inhibition of fibronectin matrix deposition – AH1F cells, Alexa488-fibronectin fluorescence, cherry-pick, set 2, dose response (AID 1117283);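 note: AH1F fibroblasts given Alexa488-labelled fibronectin at 24 nM final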
Details: AH1F fibroblasts, overnight; series mostly up to 35 µM

Question: For `CC(C)NC(=O)N(C)C[C@H]1Oc2ccc(NC(=O)CCN3CCOCC3)cc2C(=O)N([C@H](C)CO)C[C@@H]1C`, which outcome is on record?
Answer: inactive

Question: For `COC(=O)C[C@@H]1CC[C@H]2[C@@H](COc3ccc(NC(=O)Cc4cccs4)cc3C(=O)N2C)O1`, which outcome is on record?
Answer: inactive

Question: With `CCCCNC(=O)Nc1nc2ccc(CC)cc2s1` as the molecule, how does the outcome read?
Answer: inactive

Question: For `COc1ccc(S(=O)(=O)N2CCCCC2c2cc(C(=O)Nc3ccc4c(c3)OCO4)no2)cc1` (configuration not stated), which outcome is on record?
Answer: inactive

Question: For `CO[C@@H]1CN(C)C(=O)c2cc(NC(=O)Nc3ccc(Cl)c(Cl)c3)ccc2OC[C@@H](C)NC[C@@H]1C`, which outcome is on record?
Answer: inactive

Question: For `CCOc1ccccc1NC(=O)c1c(NC(=O)CCC(=O)O)sc2c1CCCCC2`, which outcome is on record?
Answer: inactive

Question: Which outcome does the source give for `COC(=O)c1c(NC(=O)CN2CCN(c3ccccc3Cl)CC2)sc(C)c1C` here?
Answer: inactive

Question: With `N#Cc1ccc(-c2ccc3c(c2)[C@@H]2[C@@H](CCN2S(=O)(=O)c2cccc(F)c2)[C@H](CO)N3)cc1` as the molecule, how does the outcome read?
Answer: inactive

Question: For `CO[C@H]1CN(C)C(=O)c2cc(NC(=O)Nc3ccc(Cl)c(Cl)c3)ccc2OC[C@@H](C)NC[C@@H]1C`, which outcome is on record?
Answer: inactive

Question: Which outcome does the source give for `C[C@H](CO)N1C[C@H](C)[C@@H](CN(C)C(=O)c2cccc(F)c2)Oc2ncc(-c3ccccc3)cc2C1=O` here?
Answer: inactive

Question: For `N#C[C@H]1[C@H](c2ccccc2C2=CCCCC2)[C@H](CO)N1S(=O)(=O)c1ccccc1`, which outcome is on record?
Answer: inactive

Question: For `O=C(CC1Nc2ccccc2NC1=O)Nc1ccc2c(c1)OCO2` (configuration not stated), which outcome is on record?
Answer: inactive

Question: With `CC(C)(C)c1cc(Cl)c(O)c(NC(=S)NC(=O)c2cccnc2)c1` as the molecule, how does the outcome read?
Answer: inactive

Question: With `O=C(c1cccnc1)N1C[C@H]2[C@@H](c3ccccc31)[C@@H](CO)N2CC1CCCC1` as the molecule, how does the outcome read?
Answer: inactive

Question: For `COCC(C)n1c(SCc2nc(N)nc(Nc3ccccc3C)n2)nc2ccccc2c1=O` (configuration not stated), which outcome is on record?
Answer: inactive

Question: Which outcome does the source give for `O=C(CCNS(=O)(=O)c1cccc2nonc12)NC1CCCc2ccccc21` (configuration not stated) here?
Answer: inactive

Question: With `CC1(C)Cc2c(C#N)c(SCC(=O)c3ccccc3)nc(N3CCOCC3)c2CS1` as the molecule, how does the outcome read?
Answer: inactive

Question: For `O=C(CSc1nc2ncc(Cl)cc2[nH]1)c1c[nH]c2ccccc12`, which outcome is on record?
Answer: inactive

Question: For `S=C(NCC1CCCO1)Nc1ccc(Cl)cc1Cl` (configuration not stated), which outcome is on record?
Answer: inactive

Question: For `CC(NC(=O)CSc1ccc(S(=O)(=O)N2CCOCC2)cn1)c1ccc(Cl)cc1Cl` (configuration not stated), which outcome is on record?
Answer: inactive

Question: For `COc1cccc(-c2ccc3c(c2)[C@H]2[C@H](CCN2S(=O)(=O)c2cccc(OC)c2)[C@@H](CO)N3)c1`, which outcome is on record?
Answer: inactive

Question: For `C[C@@H]1CN([C@H](C)CO)C(=O)c2cc(-c3ccccc3)cnc2O[C@H]1CN(C)C(=O)c1cccc(F)c1`, which outcome is on record?
Answer: inactive

Question: For `CO[C@@H]1CN(C)C(=O)c2ccc(NC(=O)c3ccc(-c4ccccc4)cc3)cc2OC[C@H](C)NC[C@H]1C`, which outcome is on record?
Answer: inactive

Question: For `C[C@@H]1CN([C@@H](C)CO)C(=O)c2cc(NC(=O)C3CCCCC3)ccc2O[C@@H]1CN(C)Cc1ccc(-c2ccccc2)cc1`, which outcome is on record?
Answer: inactive

Question: With `Cc1ccccc1S(=O)(=O)N1CC[C@H]2[C@H](CO)Nc3ccc(-c4ccc(C#N)cc4)cc3[C@H]21` as the molecule, how does the outcome read?
Answer: inactive

Question: With `C[C@H](CO)N1C[C@H](C)[C@H](CN(C)Cc2ccc(-c3ccccc3)cc2)Oc2ccc(NC(=O)CCCN(C)C)cc2C1=O` as the molecule, how does the outcome read?
Answer: inactive

Question: For `C[C@H](O)C#Cc1ccc2c(c1)O[C@H](CN(C)C)[C@@H](C)CN([C@H](C)CO)S2(=O)=O`, which outcome is on record?
Answer: inactive

Question: With `CC1CN(C(=O)c2cc3c(=O)n4ccccc4nc3n2C)CC(C)O1` (configuration not stated) as the molecule, how does the outcome read?
Answer: inactive

Question: Which outcome does the source give for `O=C(NCCS(=O)(=O)N1CCN(c2ccc(F)cc2)CC1)c1ccc(Br)o1` here?
Answer: inactive

Question: With `COc1ccccc1CC(=O)OC(C)C(=O)Nc1ccc(S(=O)(=O)N2CCCCC2)cc1` (configuration not stated) as the molecule, how does the outcome read?
Answer: inactive

Question: Which outcome does the source give for `Cc1ccc(N(CC(=O)NCc2ccco2)S(=O)(=O)c2ccccc2)cc1` here?
Answer: inactive

Question: With `COCC(=O)Nc1ccc2c(c1)C(=O)N(C)[C@@H]1CC[C@@H](CC(=O)NCc3ccccc3Cl)O[C@@H]1CO2` as the molecule, how does the outcome read?
Answer: inactive

Question: Which outcome does the source give for `O=S(=O)(c1ccccc1F)N1CC[C@H]2[C@H](CO)Nc3ccc(-c4cccc(F)c4)cc3[C@H]21` here?
Answer: inactive

Question: With `NC(=O)C1=C[C@H](c2coc3ccccc3c2=O)C[C@H](OCCCCO)O1` as the molecule, how does the outcome read?
Answer: inactive

Question: With `COc1cccc(CNC(=O)CCc2nnc3ccc(NCCCN4CCCC4=O)nn23)c1` as the molecule, how does the outcome read?
Answer: inactive

Question: Which outcome does the source give for `Cc1ccc(-c2nc3ncccc3o2)cc1NC(=O)c1ccco1` here?
Answer: inactive

Question: For `CS(=O)(=O)N1CCN(c2ccc(NC(=O)c3ccc([N+](=O)[O-])o3)cc2)CC1`, which outcome is on record?
Answer: inactive
